# Screening results (PubChem BioAssay)
# Shown are actives, neighbours in structure and some others; about 2.3% of the full set was active somewhere.
# TDP-43 yeast inh: qHTS of TDP-43 Inhibitors; TDP-43 expressing yeast growth rescue, BacTiter-Glo, 24 h; Potency, µM (series often up to 46.1 µM), for inactives: at the highest dose growth rescue (activation), actives largely listed as activators; 410,000 tested, 1.8% active; AID 652104, 2013; also: potency is read from the fitted curve at half-maximal effect; % of control where 0% means no effect; nearly all actives have a fitted effect of over 50% in size
#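 Galactose-induced TDP-43 yeast, OD600=0.02, compound pinned; 24 hr, 30 deg C; BacTiter-Glo luminescence for growth. Inhibitors of TDP-43 toxicity read as activators.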
# Akt phos inh: HTS Assay for Inhibitors of Akt Phophorylation: Primary Screen | Neuro2A IGF-stimulated pAkt S473 HTRF, 20 min; stronger effect = lower value | 360,000 tested, 0.32% active | activity change, % for hits at 50 µM | AID 651550, 2012; in the data active = activity change below about -80%; inconclusive = mostly about -51% to -80%; also: % is scaled to controls: 0 for no effect and ±100 for the full control effect
#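 Neuro2A cells in DMEM with 0.5% FBS, overnight at 37 deg C, given compound at single 50 µM final, then IGF (6 nM final) for 20 min at 37 deg C. Lysed; phospho-Akt Ser473 by HTRF after 24 h, 665/615 ratio.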
# Abeta yeast res: qHTS for compounds that reverse cellular toxicity of Amyloid beta (A-beta) peptide in yeast: Primary Screen; yeast expressing A-beta42, growth rescue, OD600, 48 h; response scale: 0% DMSO, 100% iron-clioquinol control; Potency, µM (top dose mostly 46.1 µM), actives largely listed as activators; 410,000 tested, 0.063% active; also: potency is read from the fitted curve at half-maximal effect; nearly all actives have a fitted effect of over 55% in size
#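 Yeast growth medium received pinned compounds, then yeast cells expressing toxic A-beta were added; plates incubated at 30 C for 48 hr. Growth read as absorbance at 600 nm, normalized to DMSO and equimolar FeCl3 plus clioquinol controls.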
# FUS suppressor: qHTS for Suppressors of FUS Proteinopathy: Primary screen using FUS-linked yeast assay; S. cerevisiae FUS-expressing, growth rescue, OD600, 24 h; Potency, µM (series often up to 76.6 µM), actives largely listed as activators; 390,000 tested, 0.24% active; AID 1347120, 2019;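 also: potency is read from the fitted curve at half-maximal effect; plate controls were DMSO vehicle for no effect and reference control for full effect; nearly all actives have a fitted effect of over 55% in size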
#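 FUS-expressing yeast, raffinose-pregrown, induced in 2% galactose minimal medium at OD 0.005; compounds in a dilution series, 24hr at 30C. Growth restoration read as absorbance at 600 nm. CP55940 positive control, DMSO negative.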
# aSyn rescue: qHTS of alpha-syn Inhibitors; Yeast expressing alpha-synuclein, growth rescue, BacTiter-Glo, 24 h; Potency, µM (top dose mostly 46.1 µM), without a hit: top-dose growth rescue (activation), hits mostly activators; 370,000 tested, 0.14% active; AID 652106, 2013; also: potency is read from the fitted curve at half-maximal effect; % of control where 0% means no effect; nearly all actives have a fitted effect of over 65% in size
#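 Galactose-induced alpha-syn yeast (OD600=0.02, raffinose-pregrown) + pinned cpd, 24 hr, 30 deg C; growth by BacTiter-Glo luminescence. Growth restoration scores as activation.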
# The depositor's hits bear a star; i = inactive; ? = inconclusive; . = not tested or not shown; [ ] = dose if it differs, or a comment. Unless noted, calls follow the shape of the dose curve; as a rule, active = well fitted curve in the direction sought with a large enough effect; inconclusive = small, poorly fitted or top-dose-only effect, or another doubt; inactive = no such curve, though single readings can be large; an effect the other way counts as inactive or inconclusive.
SMILES,TDP-43 yeast inh,Akt phos inh,Abeta yeast res,FUS suppressor,aSyn rescue
Cc1cc(=O)c2cc(C(=O)Nc3ccc(C)c(C)c3)ccc2[nH]1,17.5%[9.22 µM],.,i,i,.
O=S(=O)(Nc1cccc2cccnc12)c1ccc2ccccc2c1,.,.,.,.,17.8µM*
Cc1nn2c(=O)cc(COC(=O)c3ccccc3NC(=O)C(C)C)nc2s1,15.3%,.,i,i,.
O=C(CCCC(=O)OCC(Cl)=C(Cl)Cl)Nc1cccc(F)c1,14.1µM*,i,i,i,5.6%
COc1ccc(C)cc1NC(=O)N1CCN(S(=O)(=O)c2ccc3c(ccn3C)c2)CC1,5.9%,.,i,?,2.6%
CCOc1ccc(NCc2cccn2-c2nnc(N3CCC(C(=O)NCCc4ccc(OC)c(OC)c4)CC3)s2)cc1,-6.4%,.,i,25.1µM*,.
CN(C(=O)CC(=O)Nc1ccc2nc3n(c(=O)c2c1)CCCCC3)c1ccccc1F,-10.2%,.,i,i,.
CCOc1ccc(N=C2SC(C(=O)Nc3ccccc3C#N)C(N)=C2C(=O)Nc2ccc(Cl)cc2)cc1 (centres undefined),24.7%,i,i,35.5µM*,14.2%
COc1ccc(/C(N)=N/OC(=O)c2cccc([N+](=O)[O-])c2C)cc1,7.08µM*,i,i,i,-3.4%
Cc1cccc(-c2nc3scc(CCNS(=O)(=O)c4ccc5c(c4)OCCO5)n3n2)c1,14.7%,.,i,i,.
Cc1ccnc(NC(=S)NC(=O)c2cccs2)c1,15.8µM*,i,i,.,-7.4%
Clc1cccc(N2CCN(c3ncnc4c3nc3n4CCCCC3)CC2)c1,17.8µM*,.,i,?,.
Cc1coc2c(C)c3oc(=O)c(CCC(=O)N4CCCCC4)c(C)c3cc12,20.1%,.,i,i,.
O=C(NCCC1=CCCCC1)C(c1ccccc1)c1ccccc1,-0.5%,-117.1%*,i,i,2.8%
O=S(=O)(c1ccc2nc(Nc3ccc(Br)cc3F)ccc2c1)N1CCCCC1,16.0%,.,i,i,.
O=C(CCCc1ccccc1)NC1CC(=O)N(c2ccc(F)cc2)C1 (centres undefined),12.6%,.,i,i,.
COc1ccccc1Oc1c(C)oc2c(CN3CCN(CCO)CC3)c(O)ccc2c1=O,6.3%,i,i,i,1.2%
CCOC(=O)CSc1nc2ccc(NC(=O)c3ccccc3F)cc2s1,-15.4%,.,i,i,.
Cc1ccc(-n2ncc3c(NC4CCCC4)ncnc32)cc1,1.26µM*,.,i,i,.
COc1cc(C2C(C#N)=C(N)N(Nc3ccccc3)C3=C2C(=O)CC(C)(C)C3)ccc1OCc1ccccc1 (centres undefined),-4.2%,i,i,i,-3.1%
CCCN(Cc1nnc(-c2ccccc2Cl)o1)C(=O)COc1ccc(Cl)cc1,35.5µM*,i,i,.,6.2%
Cc1cc(O)c2c(C)c(CC(=O)NCc3ccccc3Cl)c(=O)oc2c1,11.1%,.,i,i,.
CCCc1cnc(N2CCN(C(=O)c3ccccc3)CC2)nc1,11.2µM*,i,i,i,6.5%
O=C(CSCc1ccccc1)Nc1cccc(F)c1,6.31µM*,i,i,i,3.3%
Cc1ccc(C)c(NC(=O)CCc2nc3cccnc3n2Cc2cccs2)c1,19.5%,.,i,i,.
O=C1c2ccccc2NC(c2ccc(Cl)cc2Cl)N1O (centres undefined),-36.1%,-131.6%*,i,i,9.1%
COc1ccc(Cl)cc1NC(=O)COC(=O)C1CCCCC1,12.6µM*,i,?,i,0.9%[1.84 µM]
O=c1c2cc3c(cc2n(Cc2ccc(F)cc2)c(=O)n1Cc1nc(-c2ccccc2)no1)OCO3,7.8%,.,i,i,.
O=C(Cc1ccccc1)n1nc(-c2ccco2)nc1SCc1ccccc1,11.2µM*,i,i,i,-0.5%
